Test in all cases: DAPPL (digital affinity profiling via proximity ligation, sequencing); 10 mM Tris-HCl pH 7.5, 50 mM NaCl, 1 mM DTT, 4% glycerol, room temperature, 30 min; GST-TFs on glutathione beads, 16-mer random dsDNA library, 0.1% formaldehyde crosslink after washing; high values mean tight binding
For one experiment, the target named is T1, FEV (Homo sapiens, UniProt Q99581 1-238).
T1 sequence: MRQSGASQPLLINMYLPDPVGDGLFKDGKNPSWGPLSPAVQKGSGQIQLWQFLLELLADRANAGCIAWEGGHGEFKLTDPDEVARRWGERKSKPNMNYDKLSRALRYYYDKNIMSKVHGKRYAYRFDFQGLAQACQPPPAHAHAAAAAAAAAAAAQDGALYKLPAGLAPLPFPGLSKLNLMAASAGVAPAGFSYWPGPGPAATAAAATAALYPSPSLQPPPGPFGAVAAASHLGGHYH
The conditions noted are these: protein: recombinant; tags: N-terminal GST; dsDNA, one strand shown. The method, boiled down:
(§1)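 Human transcription factors fused to GST were expressed in yeast, captured on glutathione beads, given DNA barcodes and pooled with a GST-only negative control. Pools were incubated with 200 nmole of a 16-mer random double-stranded DNA library in Tris/NaCl/DTT/glycerol buffer at room temperature for 30 min. They were then washed, crosslinked with 0.1% formaldehyde, proximity-ligated (BsaI/T4 ligase, 1 h, 37 °C), PCR-amplified and sequenced on an Illumina NextSeq500. Binding signal is each 6-mer's read frequency for a factor divided by its frequency for the GST control.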

The target in another experiment is ETV5 (Homo sapiens, UniProt P41161 1-510). The conditions noted are these: protein: recombinant; tags: N-terminal GST; dsDNA, one strand shown. In short, it runs like this:
as §1

A further experiment deals with HSF1 (Homo sapiens, UniProt Q00613 1-529). The conditions noted are these: protein: recombinant; tags: N-terminal GST; chain copies: 3; dsDNA, one strand shown. In short, it runs like this: as §1
Chain of HSF1 (Q00613 whole entry): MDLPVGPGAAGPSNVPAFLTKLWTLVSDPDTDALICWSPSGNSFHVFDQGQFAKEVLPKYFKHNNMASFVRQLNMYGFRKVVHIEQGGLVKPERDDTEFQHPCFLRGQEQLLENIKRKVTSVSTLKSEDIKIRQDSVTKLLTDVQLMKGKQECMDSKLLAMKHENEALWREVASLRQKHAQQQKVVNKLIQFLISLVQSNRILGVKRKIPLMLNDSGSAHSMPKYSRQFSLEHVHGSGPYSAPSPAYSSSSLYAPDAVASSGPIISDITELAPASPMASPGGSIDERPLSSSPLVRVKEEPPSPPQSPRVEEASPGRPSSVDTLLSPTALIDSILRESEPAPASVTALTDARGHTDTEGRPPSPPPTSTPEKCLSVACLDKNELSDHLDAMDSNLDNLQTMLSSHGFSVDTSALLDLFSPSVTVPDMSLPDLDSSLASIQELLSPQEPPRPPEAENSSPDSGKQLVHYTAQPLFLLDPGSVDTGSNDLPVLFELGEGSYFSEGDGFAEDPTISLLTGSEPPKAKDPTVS
For a further experiment, the target named is T2, SPIC (Homo sapiens, UniProt Q8N5J4 1-248).
T2 sequence: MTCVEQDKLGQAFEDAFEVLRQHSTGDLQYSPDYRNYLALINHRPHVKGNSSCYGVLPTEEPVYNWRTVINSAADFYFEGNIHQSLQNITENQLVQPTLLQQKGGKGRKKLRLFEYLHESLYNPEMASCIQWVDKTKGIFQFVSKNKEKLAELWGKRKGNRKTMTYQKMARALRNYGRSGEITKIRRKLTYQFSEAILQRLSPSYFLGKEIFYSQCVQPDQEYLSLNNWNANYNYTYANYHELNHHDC
Conditions: protein: recombinant; tags: N-terminal GST; dsDNA, one strand shown. The method, boiled down: as §1

The target of the next experiment is ELF4 (Homo sapiens, UniProt Q99607 1-663). Conditions: protein: recombinant; tags: N-terminal GST; dsDNA, one strand shown. In short, it runs like this: as §1
Chain of ELF4 (Q99607 whole entry): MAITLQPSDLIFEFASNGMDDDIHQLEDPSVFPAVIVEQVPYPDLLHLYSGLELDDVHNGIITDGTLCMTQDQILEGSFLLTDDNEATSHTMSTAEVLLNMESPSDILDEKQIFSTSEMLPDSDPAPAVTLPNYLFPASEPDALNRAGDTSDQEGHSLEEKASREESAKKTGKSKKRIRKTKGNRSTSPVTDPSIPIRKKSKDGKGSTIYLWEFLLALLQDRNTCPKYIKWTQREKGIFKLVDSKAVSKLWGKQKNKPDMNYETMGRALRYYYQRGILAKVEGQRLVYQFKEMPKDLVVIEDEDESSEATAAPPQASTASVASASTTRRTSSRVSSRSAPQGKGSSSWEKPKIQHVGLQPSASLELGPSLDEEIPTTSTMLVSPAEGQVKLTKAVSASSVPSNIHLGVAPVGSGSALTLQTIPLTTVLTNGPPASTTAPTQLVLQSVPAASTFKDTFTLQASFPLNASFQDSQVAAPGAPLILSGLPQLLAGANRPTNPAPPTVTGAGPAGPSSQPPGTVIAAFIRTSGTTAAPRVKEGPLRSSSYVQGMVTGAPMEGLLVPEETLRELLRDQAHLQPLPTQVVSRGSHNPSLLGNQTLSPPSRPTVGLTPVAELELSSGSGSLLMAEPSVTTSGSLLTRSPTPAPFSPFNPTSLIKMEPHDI
The next experiment deals with T3, ELK4 (Homo sapiens, UniProt P28324-2 1-405).
T3 sequence: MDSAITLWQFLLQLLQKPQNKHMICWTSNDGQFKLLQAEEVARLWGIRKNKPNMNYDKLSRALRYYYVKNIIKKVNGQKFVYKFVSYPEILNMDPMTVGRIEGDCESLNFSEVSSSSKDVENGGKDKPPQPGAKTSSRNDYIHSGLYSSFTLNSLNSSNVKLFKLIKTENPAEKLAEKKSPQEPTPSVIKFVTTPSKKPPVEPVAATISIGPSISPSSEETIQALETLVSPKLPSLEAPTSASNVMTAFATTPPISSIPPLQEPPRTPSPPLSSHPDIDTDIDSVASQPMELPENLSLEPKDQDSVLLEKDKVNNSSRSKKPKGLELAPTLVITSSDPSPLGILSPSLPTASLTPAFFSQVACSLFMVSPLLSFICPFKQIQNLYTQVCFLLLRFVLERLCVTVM
Conditions: protein: recombinant; tags: N-terminal GST; dsDNA, one strand shown. In short, it runs like this: as §1

In another experiment the target is T4, ETV2 (Homo sapiens, UniProt O00321 1-342).
T4 sequence: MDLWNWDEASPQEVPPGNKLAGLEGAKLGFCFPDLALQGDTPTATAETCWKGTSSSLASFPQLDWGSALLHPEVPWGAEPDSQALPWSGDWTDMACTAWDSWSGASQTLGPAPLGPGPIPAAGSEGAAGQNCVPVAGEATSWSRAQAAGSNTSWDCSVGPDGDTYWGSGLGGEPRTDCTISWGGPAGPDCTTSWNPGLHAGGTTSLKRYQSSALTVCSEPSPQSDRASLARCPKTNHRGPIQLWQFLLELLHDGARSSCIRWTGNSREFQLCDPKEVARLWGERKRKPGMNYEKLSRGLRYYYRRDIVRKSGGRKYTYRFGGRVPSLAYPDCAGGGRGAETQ
The conditions noted are these: protein: recombinant; tags: N-terminal GST; dsDNA, one strand shown. The method, boiled down: as §1

For another experiment, the target named is T5, ELF3 (Homo sapiens, UniProt P78545 1-371).
T5 sequence: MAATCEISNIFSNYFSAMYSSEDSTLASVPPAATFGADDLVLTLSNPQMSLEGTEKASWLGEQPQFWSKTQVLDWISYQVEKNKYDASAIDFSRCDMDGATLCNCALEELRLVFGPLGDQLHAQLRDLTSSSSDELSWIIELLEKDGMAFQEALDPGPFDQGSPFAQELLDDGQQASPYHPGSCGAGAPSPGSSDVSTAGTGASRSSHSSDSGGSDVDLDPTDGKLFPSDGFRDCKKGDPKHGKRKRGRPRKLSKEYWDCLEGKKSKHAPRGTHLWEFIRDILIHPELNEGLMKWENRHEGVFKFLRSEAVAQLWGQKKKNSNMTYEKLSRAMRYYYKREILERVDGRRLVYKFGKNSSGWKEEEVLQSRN
Conditions: protein: recombinant; tags: N-terminal GST; dsDNA, one strand shown. In short, it runs like this: as §1

The next experiment has as its target CRX (Homo sapiens, UniProt O43186 1-299). The conditions noted are these: protein: recombinant; tags: N-terminal GST; dsDNA, one strand shown. The method, boiled down:
as §1

The target in another experiment is ETV1 (Homo sapiens, UniProt P50549 1-477). Conditions: protein: recombinant; tags: N-terminal GST; dsDNA, one strand shown. The method, boiled down:
as §1

Chain of CRX (O43186 whole entry): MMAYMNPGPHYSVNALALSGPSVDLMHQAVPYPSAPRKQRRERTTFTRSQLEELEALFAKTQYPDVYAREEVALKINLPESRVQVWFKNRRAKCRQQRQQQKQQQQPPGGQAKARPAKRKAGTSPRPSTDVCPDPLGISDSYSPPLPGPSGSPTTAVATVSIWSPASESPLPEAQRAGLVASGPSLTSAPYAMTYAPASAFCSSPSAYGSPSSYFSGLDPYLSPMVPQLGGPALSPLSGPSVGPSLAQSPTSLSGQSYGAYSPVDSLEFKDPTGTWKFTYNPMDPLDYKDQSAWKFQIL
Chain of ETV5 (P41161 whole entry): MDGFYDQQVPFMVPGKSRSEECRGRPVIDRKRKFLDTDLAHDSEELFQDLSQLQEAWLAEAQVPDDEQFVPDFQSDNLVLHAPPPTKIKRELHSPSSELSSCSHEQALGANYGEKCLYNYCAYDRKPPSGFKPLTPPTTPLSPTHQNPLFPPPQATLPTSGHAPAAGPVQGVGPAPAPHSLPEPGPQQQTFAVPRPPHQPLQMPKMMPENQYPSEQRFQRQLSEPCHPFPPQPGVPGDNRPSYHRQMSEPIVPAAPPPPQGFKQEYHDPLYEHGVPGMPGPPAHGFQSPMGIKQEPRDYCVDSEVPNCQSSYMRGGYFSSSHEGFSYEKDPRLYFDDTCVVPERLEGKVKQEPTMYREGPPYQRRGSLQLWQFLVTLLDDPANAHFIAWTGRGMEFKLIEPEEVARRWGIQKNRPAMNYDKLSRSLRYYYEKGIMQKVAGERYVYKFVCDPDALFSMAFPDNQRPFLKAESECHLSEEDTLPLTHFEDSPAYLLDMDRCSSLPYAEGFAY
Chain of ETV1 (P50549 whole entry): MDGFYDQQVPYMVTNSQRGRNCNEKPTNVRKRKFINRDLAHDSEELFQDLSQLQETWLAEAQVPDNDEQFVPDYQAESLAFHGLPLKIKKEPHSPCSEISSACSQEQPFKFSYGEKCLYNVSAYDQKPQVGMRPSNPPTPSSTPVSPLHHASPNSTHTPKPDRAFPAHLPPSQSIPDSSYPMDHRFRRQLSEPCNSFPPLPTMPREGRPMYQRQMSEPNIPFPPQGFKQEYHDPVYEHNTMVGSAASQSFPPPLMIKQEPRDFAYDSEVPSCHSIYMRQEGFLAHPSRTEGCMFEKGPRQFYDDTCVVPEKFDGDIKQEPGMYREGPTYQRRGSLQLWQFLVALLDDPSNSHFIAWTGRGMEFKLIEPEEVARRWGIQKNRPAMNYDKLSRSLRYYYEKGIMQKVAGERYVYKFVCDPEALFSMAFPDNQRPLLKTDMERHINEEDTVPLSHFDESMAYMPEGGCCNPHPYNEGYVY

On to TAAATC, for which the binding signal is 1.21 fold enrichment (6-mer frequency, TF over GST control) with FEV; 1.23 fold enrichment (6-mer frequency, TF over GST control) in the experiment with ETV5; 1.9 fold enrichment (6-mer frequency, TF over GST control) with HSF1; 1.2 fold enrichment (6-mer frequency, TF over GST control) with SPIC; 1.3 fold enrichment (6-mer frequency, TF over GST control) in the experiment with ELF4; 1.27 fold enrichment (6-mer frequency, TF over GST control) with ELK4. The binding signal with ETV2 was 1.12 fold enrichment (6-mer frequency, TF over GST control); with ELF3, 1.2 fold enrichment (6-mer frequency, TF over GST control); with CRX, 2.81 fold enrichment (6-mer frequency, TF over GST control); in the experiment with ETV1, 1.26 fold enrichment (6-mer frequency, TF over GST control).

For TTTACC, the binding signal in the experiment with FEV was 1.32 fold enrichment (6-mer frequency, TF over GST control); with ETV5, 1.29 fold enrichment (6-mer frequency, TF over GST control); with HSF1, 1.25 fold enrichment (6-mer frequency, TF over GST control); in the experiment with SPIC, 1.17 fold enrichment (6-mer frequency, TF over GST control); in the experiment with ELF4, 1.24 fold enrichment (6-mer frequency, TF over GST control); in the experiment with ELK4, 1.41 fold enrichment (6-mer frequency, TF over GST control). Further, the binding signal with ETV2 was 1.3 fold enrichment (6-mer frequency, TF over GST control); with ELF3, 1.2 fold enrichment (6-mer frequency, TF over GST control); in the experiment with CRX, 1.48 fold enrichment (6-mer frequency, TF over GST control); in the experiment with ETV1, 1.16 fold enrichment (6-mer frequency, TF over GST control).

As for TACTGG, the binding signal with FEV was 1.01 fold enrichment (6-mer frequency, TF over GST control); with ETV5, 1.1 fold enrichment (6-mer frequency, TF over GST control); in the experiment with HSF1, 1.49 fold enrichment (6-mer frequency, TF over GST control); with SPIC it was 1.22 fold enrichment (6-mer frequency, TF over GST control); with ELF4 it was 1.19 fold enrichment (6-mer frequency, TF over GST control); with ELK4 it was 1.15 fold enrichment (6-mer frequency, TF over GST control). Further, the binding signal was 1.3 fold enrichment (6-mer frequency, TF over GST control) with ETV2; 1.17 fold enrichment (6-mer frequency, TF over GST control) with ELF3; 1.35 fold enrichment (6-mer frequency, TF over GST control) with CRX.

On to TCTGAC, for which the binding signal with FEV was 1.15 fold enrichment (6-mer frequency, TF over GST control); in the experiment with ETV5, 1.15 fold enrichment (6-mer frequency, TF over GST control); with HSF1, 1.07 fold enrichment (6-mer frequency, TF over GST control); in the experiment with SPIC it was 1.04 fold enrichment (6-mer frequency, TF over GST control); with ELF4, 1.35 fold enrichment (6-mer frequency, TF over GST control); with ELK4, 1.25 fold enrichment (6-mer frequency, TF over GST control). Moreover, the binding signal in the experiment with ETV2 is 1.16 fold enrichment (6-mer frequency, TF over GST control); in the experiment with ELF3, 1.18 fold enrichment (6-mer frequency, TF over GST control); with ETV1, 1.3 fold enrichment (6-mer frequency, TF over GST control).

Take GAAAAA: the binding signal in the experiment with FEV is 1.09 fold enrichment (6-mer frequency, TF over GST control); with ETV5, 1.13 fold enrichment (6-mer frequency, TF over GST control); in the experiment with HSF1, 1.41 fold enrichment (6-mer frequency, TF over GST control); with SPIC, 1.15 fold enrichment (6-mer frequency, TF over GST control); with ELF4, 1.17 fold enrichment (6-mer frequency, TF over GST control); with ELK4 it was 1.09 fold enrichment (6-mer frequency, TF over GST control). Further, the binding signal with ETV2 is 1.15 fold enrichment (6-mer frequency, TF over GST control); with ELF3, 1.2 fold enrichment (6-mer frequency, TF over GST control); with ETV1, 1.09 fold enrichment (6-mer frequency, TF over GST control).

On to ACCTCG, for which the binding signal with FEV was 1.05 fold enrichment (6-mer frequency, TF over GST control); with ETV5, 1.11 fold enrichment (6-mer frequency, TF over GST control); with HSF1 it was 1.14 fold enrichment (6-mer frequency, TF over GST control); with SPIC, 1.17 fold enrichment (6-mer frequency, TF over GST control); with ELF4, 1.18 fold enrichment (6-mer frequency, TF over GST control); in the experiment with ELK4 it was 1.35 fold enrichment (6-mer frequency, TF over GST control). Moreover, the binding signal with ETV2 was 1.28 fold enrichment (6-mer frequency, TF over GST control); with ELF3, 1.23 fold enrichment (6-mer frequency, TF over GST control); with ETV1, 1.15 fold enrichment (6-mer frequency, TF over GST control).

For TGAAAC, the binding signal with FEV is 1.31 fold enrichment (6-mer frequency, TF over GST control); with ETV5, 1.33 fold enrichment (6-mer frequency, TF over GST control); with HSF1 it was 1.13 fold enrichment (6-mer frequency, TF over GST control); with SPIC, 1.27 fold enrichment (6-mer frequency, TF over GST control); with ELF4 it was 1.27 fold enrichment (6-mer frequency, TF over GST control); with ELK4, 1.18 fold enrichment (6-mer frequency, TF over GST control). The binding signal with ETV2 is 1.4 fold enrichment (6-mer frequency, TF over GST control); with ELF3, 1.42 fold enrichment (6-mer frequency, TF over GST control); in the experiment with ETV1, 1.27 fold enrichment (6-mer frequency, TF over GST control).

Source of the values: publication PMC7862700, “An all-to-all approach to the identification of sequence-specific readers for epigenetic DNA modifications on cytosine”.
